Out of some 310,000 compounds screened, about 14,000 (4.5%) showed an effect of 50% or more. The effect is printed as a negative number. The entries come from a sample that favours strong results as a whole.
Biological target: human ether-à-go-go-related gene (hERG) potassium channel (human, UniProt Q12809)
Test: primary screen, population patch clamp on CHO cells stably expressing hERG; higher = less effect of the substance
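Also: peak tail current of the secondary pulse compared with the same well before compound.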

Sequence of human ether-à-go-go-related gene (hERG) potassium channel (Q12809 whole entry, looked up): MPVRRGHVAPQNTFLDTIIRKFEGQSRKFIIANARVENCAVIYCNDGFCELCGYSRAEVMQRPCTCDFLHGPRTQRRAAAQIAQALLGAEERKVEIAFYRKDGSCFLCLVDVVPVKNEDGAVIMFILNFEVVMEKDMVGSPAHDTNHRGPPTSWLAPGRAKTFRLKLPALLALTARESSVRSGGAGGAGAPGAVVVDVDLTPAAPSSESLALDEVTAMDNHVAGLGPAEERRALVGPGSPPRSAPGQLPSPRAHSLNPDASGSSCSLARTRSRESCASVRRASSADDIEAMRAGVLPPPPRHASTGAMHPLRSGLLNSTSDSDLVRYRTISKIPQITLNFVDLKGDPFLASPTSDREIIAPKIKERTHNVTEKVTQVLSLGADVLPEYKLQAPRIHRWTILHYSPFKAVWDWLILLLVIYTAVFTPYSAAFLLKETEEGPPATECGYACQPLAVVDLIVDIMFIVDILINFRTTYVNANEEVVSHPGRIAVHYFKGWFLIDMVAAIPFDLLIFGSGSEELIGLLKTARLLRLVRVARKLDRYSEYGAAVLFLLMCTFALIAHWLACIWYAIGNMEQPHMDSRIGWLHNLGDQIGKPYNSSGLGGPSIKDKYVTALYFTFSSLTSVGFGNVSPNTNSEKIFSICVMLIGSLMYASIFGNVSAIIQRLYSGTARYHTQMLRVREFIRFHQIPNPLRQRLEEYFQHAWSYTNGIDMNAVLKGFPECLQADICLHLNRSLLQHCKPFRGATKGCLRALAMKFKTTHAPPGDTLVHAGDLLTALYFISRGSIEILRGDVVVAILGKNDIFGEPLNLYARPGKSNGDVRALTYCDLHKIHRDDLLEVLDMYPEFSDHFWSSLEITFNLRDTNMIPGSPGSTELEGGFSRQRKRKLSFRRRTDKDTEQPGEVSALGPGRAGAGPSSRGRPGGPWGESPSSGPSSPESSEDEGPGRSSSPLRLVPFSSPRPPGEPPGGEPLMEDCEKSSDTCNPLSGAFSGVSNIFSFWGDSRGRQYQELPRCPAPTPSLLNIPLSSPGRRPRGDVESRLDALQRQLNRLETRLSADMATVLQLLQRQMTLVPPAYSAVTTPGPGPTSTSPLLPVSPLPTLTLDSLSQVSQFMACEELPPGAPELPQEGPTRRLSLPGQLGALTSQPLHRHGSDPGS

Row | Compound | hERG current change (%, negative = inhibition) at 10uM [%]
1 | COc1ccc(N(CC(=O)N2CCCCC2)S(=O)(=O)c2c(C)nn(C)c2C)cc1 | 4.36
2 | CC(C)OC(=O)CCc1nc2ccccc2[nH]c1=O | 10.1
3 | Cc1ccc(NC(=O)c2nnn(-c3ccc4c(c3)OCCO4)c2N)cc1 | 9.9
4 | O=C(NC1CCCC1)C1CCN(C(=O)c2cccc(Cl)c2)CC1 | -6.41
5 | COc1ccc(OC)c(C2Nc3ccccc3NC3=C2C(=O)CC(C)(C)C3)c1 (stereo not shown) | 15.4
6 | CCCn1c(=O)c(C(=O)NCc2ccccc2)c(O)c2ccccc21 | 7.64
7 | CCn1c(SCC(=O)Nc2ncc(C(F)(F)F)cc2Cl)nnc1-c1cccc(C)c1 | -69.9
8 | Cc1ccccc1-c1nc(CN2CCN(C(=O)c3ccco3)CC2)c(C)o1 | -5.18
9 | O=C(Nc1ccc(S(=O)(=O)N2C[C@@H]3C[C@@H](C2)c2cccc(=O)n2C3)cc1)c1ccc(F)cc1 | -2.39
10 | CCN1CCCC1CN(Cc1cc2ccc(C)cc2[nH]c1=O)C(=S)Nc1ccccc1OC (stereo not shown) | 46.7
11 | C(=N\N(Cc1ccccc1)c1ccccc1)/c1ccco1 | -11.5
12 | COc1cc([N+](=O)[O-])ccc1NC(=O)Nc1ccc2c(c1)OCCO2 | 25.3
13 | CCN(C(=O)COC(=O)c1cc([N+](=O)[O-])ccc1N1CCOCC1)c1ccccc1 | -34.3
14 | OCCC1CN(Cc2cnc(-c3ccccc3)s2)CCN1Cc1ccccc1 (stereo not shown) | -57.5
15 | CCC(NC(=O)NCCCn1ccnc1)(C(F)(F)F)C(F)(F)F | 8.18
16 | O=S(=O)(c1ccc(Oc2ccccc2)cc1)N1CCOCC1 | 0.463
17 | CC1(C)Cc2c(sc3c2C2=NCCN2C=N3)CS1.Cl | -16.3
18 | COc1ccc(C(=O)CN2CCN(c3ccc(F)cc3)CC2)cc1 | -38.3
19 | O=C(c1cccs1)N1CCN(c2cc(Cl)ccc2Cl)CC1 | -33.8
20 | Cc1ccccc1C(=O)N=c1c(C#N)cc2c(=O)n3cccc(C)c3nc2n1Cc1ccco1 | -46.2
21 | CCOC(=O)Cn1c(S(=O)(=O)Cc2ccc(F)cc2)nc(-c2ccccc2)c1-c1ccccc1 | -7.15
22 | CCCc1nc2c(C)ccc(C)c2c(N)c1CC | -62.5

Row | Compound | hERG current change (%, negative = inhibition) at 10uM [%]
23 | CCSc1nnc(NC(=O)CSc2nc3c(c(=O)n2CC)SC(C)C3)s1 (stereo not shown) | 6.95
24 | Cc1ccc(C(=O)Nc2cc(C(C)C)c(O)c(C(C)C)c2)cc1 | -4.12
25 | CCCOc1ccc(C(C(=O)OCCN(CC)CC)c2ccccc2)cc1.O=C(O)C(=O)O (stereo not shown) | -43
26 | O=P1(NCCCn2cc[n+](Cc3nc4ccccc4[nH]3)c2)C=C(c2ccccc2)OC(c2ccccc2)=C1.[Cl-] | -63
27 | CCOc1ccc(CC2NCCc3cc(OCC)c(OCC)cc32)cc1OCC (stereo not shown) | -13.3
28 | CNCc1ccccc1Sc1cccc(O)c1.O=C(O)/C=C\C(=O)O | 7.03
29 | COc1cc2c(=O)n(CC3CCCO3)c(=O)n(CC(=O)Nc3ccccc3)c2cc1OC (stereo not shown) | -2.85
30 | O=C(NCCc1cn2ccccc2n1)c1cc(COc2ccc3ncccc3c2)on1 | -65.7
31 | O=C(NC1CCN(C(=O)NCc2ccccc2)CC1)c1ccc(F)cc1 | -15.8
32 | O=C(Cc1ccc(NC2=NC3CS(=O)(=O)CC3S2)cc1)NCc1ccccc1Cl (stereo not shown) | 6.5
33 | CC1CCCN(CCCNC(=O)c2cc3c(Cl)nc4ccccc4c3s2)C1 (stereo not shown) | -55.6
34 | CCOC(=O)c1c(NC(=O)CSc2nnc(CN3CCOCC3)n2C)sc2c1CCCC2 | -30
35 | Cc1cccc(CC2CC(=O)N(CCc3ccc4c(c3)OCO4)C2=O)c1 (stereo not shown) | 34.2
36 | COc1cccc(CNC(=O)CCCn2nc(C)c3c(C)n(-c4ccccc4)nc3c2=O)c1 | -10
37 | Cc1cc(C(=O)CSc2ncccn2)c(C)n1-c1cccc(F)c1 | -5.48
38 | CCn1c(SCC(=O)NC2CCCc3ccccc32)nnc1-c1cccs1 (stereo not shown) | -24.6
39 | COc1ccc(-c2noc(-c3ccccc3C(=O)NCc3ccco3)n2)cc1 | 3.2
40 | CCOCCn1c(SCc2ccc(C)cc2)nc2c1c(=O)[nH]c(=O)n2C | 14.5
41 | O=C(CC(c1ccccc1)c1ccccc1)N1CCN(c2ccccn2)CC1 | -53.4
42 | CC[n+]1cccc(-c2nc3ccccc3s2)c1.[I-] | -0.683
43 | O=c1cc(CSc2ccc(Cl)cc2)nc(-c2ccccc2)[nH]1 | -59.7
44 | O=C(COc1ccc([N+](=O)[O-])cc1)N(C1CCCCC1)C1CCS(=O)(=O)C1 (stereo not shown) | -37

Row | Compound | hERG current change (%, negative = inhibition) at 10uM [%]
45 | COc1ccc(CNC(=O)c2cccc3c2C(=O)N(Cc2cccnc2)C3)cc1 | -38.6
46 | Cc1cc(Cl)ccc1OCCCC(=O)NC1CCN(C)CC1 | -51.2
47 | COc1ccc(NC(=O)CSc2nccn2Cc2ccccc2)cc1 | -4.86
48 | O=C(NNC(=S)NC(=O)c1cccs1)c1ccc(NC(=O)c2ccccc2)cc1 | 13.7
49 | CCc1nnc(SCC(=O)Nc2ccccc2)n1CC1CCCO1 (stereo not shown) | 2.61
50 | CC(=O)Nc1ccc(NC(=O)CC2SC(=O)N(CC(=O)c3ccccc3)C2=O)cc1 (stereo not shown) | 7.25
51 | CCn1c(Cc2cccs2)nnc1SCC(=O)NC1CC1 | -1.49
52 | O=C(O)c1ccccc1C(=O)Nc1ccc(Br)c(C(F)(F)F)c1 | -70.6
53 | Cc1ccc(CNC(=O)c2ccc(Cn3cc(-c4ccc(C)cc4)nc3-c3ccncc3)cc2)cc1 | 5.94
54 | Cc1cc(Cl)ccc1C(=O)C1CCCN(C(=O)c2nonc2C)C1 (stereo not shown) | -26.3
55 | CCOc1ccc(-c2nnc(N3CCOCC3)c3ccccc23)cc1 | -69.6
56 | CC(C)S(=O)(=O)C1=NSC2=NC(=O)/C(=C\c3ccc(OC(=O)c4ccco4)cc3)C(=N)N21 | 12.8
57 | COc1ccc(Cn2nnnc2C(c2cc3cc(C)ccc3[nH]c2=O)N2CCN(C)CC2)cc1 (stereo not shown) | -24.4
58 | CC(Oc1ccccc1)C(=O)NC1C(=O)N2C1SC(C)(C)C2C(=O)[O-].[K+] (stereo not shown) | 35.9
59 | Cl.NS(=O)(=O)c1ccc(CCNC/C=C/c2ccccc2)cc1 | -48.7
60 | CC(CS(=O)(=O)c1ccc2c(c1)NC(=O)CS2)C(=O)NCc1ccccc1Cl (stereo not shown) | -0.823
61 | COc1ccc(S(=O)(=O)Nc2cccc(-n3cnnn3)c2)cc1 | 1.11
62 | O=c1cc(CSc2ccc(Cl)cc2)nc(-c2ccncc2)[nH]1 | 1.72
63 | O=C(Nc1cc(=O)[nH]c2nc(-c3ccccc3)nn12)c1ccccc1Cl | 15.3
64 | COc1cccc(C(O)Cc2nc3ccccc3n2C)c1OC (stereo not shown) | 23.7
65 | c1ccc(N=Nc2ccc3cccccc2-3)cc1 | 8.38
66 | COc1ccc(C(=O)Nc2ccnn2C2CCN(C3CCC3)CC2)cc1 | 20.7

Row | Compound | hERG current change (%, negative = inhibition) at 10uM [%]
67 | O=C(COC(=O)c1ccc(S(=O)(=O)N2CCCC2)cc1)NCc1ccco1 | -10.1
68 | CCOC(=O)c1c(NC(=O)CSc2nccn2C)sc(C(=O)NC)c1C | -11.5
69 | COc1ccc(C(=O)CCc2ccccc2)cc1 | 9.03
70 | COc1cc(Cl)ccc1OCc1cc(C(=O)NC(C)Cc2cnccn2)no1 (stereo not shown) | -53.8
71 | Cc1ccc(OCc2cc(C(=O)NCC3COCCO3)no2)cc1C (stereo not shown) | -10
72 | CCn1nc(C)c(CN2CCC(C(=O)Nc3cccc(-c4cccc(Cl)c4)c3)CC2)c1C | -65
73 | Cc1cc(C)c2c(=O)[nH]n(C3CCCCCC3)c2n1 | 23.5
74 | COc1ccc(C(CC(=O)O)N2Cc3ccccc3C2=O)cc1 (stereo not shown) | 14.4
75 | CN(C)CC1CCCCC1OC(=O)/C=C/c1ccc(Cl)cc1Cl.Cl (stereo not shown) | -32.4
76 | COc1ccc(/C=N\NC(=O)c2ccccc2F)cc1COc1ccc(F)cc1 | 27.1
77 | CCc1cccc(NC(=O)COc2ccccc2)c1 | -8.01
78 | CCC(N=c1cc(-c2ccc(OC)cc2)oc2ccc(C)cc12)C(=O)O (stereo not shown) | -74.4
79 | NS(=O)(=O)c1cccc(NC(=O)CC2(CC(=O)O)CCCC2)c1 | 33.9
80 | Cc1csc(Sc2nc3c(c(=O)[nH]c(=O)n3C)n2CCCc2ccccc2)n1 | 12.2
81 | CS(=O)(=O)c1ccccc1-c1nc(-c2cc(C(F)(F)F)cc(C(F)(F)F)c2)no1 | 4.06
82 | CNc1cc(C)c(C#N)c2nc3ccccc3n12 | -8.75
83 | COc1ccc(CCNCc2c(OC)ccc3ccccc23)cc1OC.Cl | -44.6
84 | Cc1ccc(C)c(OCCCC(=O)Nc2nccs2)c1 | 12.9
85 | O=C(C1CC(=O)N(c2ccc(Cl)cc2)C1)N1CCC(c2nc3ccccc3[nH]2)CC1 (stereo not shown) | -71.6
86 | CC(C)n1c(=NC(=O)c2ccco2)c(C#N)cc2c(=O)n3ccccc3cc21 | -52.2
87 | Cc1ccc(C(=O)N/C(=C\C=C\c2ccccc2)C(=O)NCc2ccco2)cc1 | -50.3
88 | Cc1cc(C(=O)CSc2nc(N)cc(N)n2)c(C)n1-c1cccc(F)c1 | -14.2
